Measured values published in the supplement of paper PMC10849652.
About 7,900 targets were measured; listed, in parts, are those with a hit and a random draw of the rest. About 0.6% of all pairs of compound and target were hits. A number with no mark means an inactive call.

compound: CN1CCN(CCOc2cc(OC3CCOCC3)c3c(Nc4c(Cl)ccc5c4OCO5)ncnc3c2)CC1 [saracatinib]; test: log2 fold change, soluble protein after heating vs DMSO (PISA); higher = thermal stabilisation; K562 cells, 10 uM, 30 min; active = over 0.2 and 3.5 SD of the protein, either way, in both replicates (recomputed)
Summary of the method: (§1)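 K562 cells at 2×10^6 cells/mL were treated with 10 μM compound for 30 min. Aliquots were heated for 3 min across 48°C-58°C, pooled, and extracted in PBS with 0.5% NP-40 at 4°C; soluble protein was the supernatant after 21,000xg for 90 min. Soluble protein was quantified by TMTpro 16plex LC-MS/MS with channel sums equalised, and reported as log2 fold change in thermal stability against DMSO controls, with values from duplicates.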

Sequence of UniProt P20700 (P20700 whole entry, looked up): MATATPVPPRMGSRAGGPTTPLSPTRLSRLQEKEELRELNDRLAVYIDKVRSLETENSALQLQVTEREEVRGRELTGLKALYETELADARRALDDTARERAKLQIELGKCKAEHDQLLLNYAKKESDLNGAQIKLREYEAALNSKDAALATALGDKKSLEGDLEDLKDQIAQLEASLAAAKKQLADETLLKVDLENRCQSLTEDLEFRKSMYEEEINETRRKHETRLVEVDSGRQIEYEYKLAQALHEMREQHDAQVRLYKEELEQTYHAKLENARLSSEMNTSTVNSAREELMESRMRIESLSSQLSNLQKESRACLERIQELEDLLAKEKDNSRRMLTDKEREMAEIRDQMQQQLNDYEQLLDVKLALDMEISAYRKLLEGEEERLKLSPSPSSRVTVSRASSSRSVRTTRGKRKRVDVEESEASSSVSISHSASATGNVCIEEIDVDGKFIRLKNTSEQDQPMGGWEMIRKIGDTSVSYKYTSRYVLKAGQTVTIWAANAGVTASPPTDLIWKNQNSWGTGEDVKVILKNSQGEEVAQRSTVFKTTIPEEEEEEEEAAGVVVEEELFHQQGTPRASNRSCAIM
Sequence of UniProt Q14624 (Q14624 whole entry, looked up): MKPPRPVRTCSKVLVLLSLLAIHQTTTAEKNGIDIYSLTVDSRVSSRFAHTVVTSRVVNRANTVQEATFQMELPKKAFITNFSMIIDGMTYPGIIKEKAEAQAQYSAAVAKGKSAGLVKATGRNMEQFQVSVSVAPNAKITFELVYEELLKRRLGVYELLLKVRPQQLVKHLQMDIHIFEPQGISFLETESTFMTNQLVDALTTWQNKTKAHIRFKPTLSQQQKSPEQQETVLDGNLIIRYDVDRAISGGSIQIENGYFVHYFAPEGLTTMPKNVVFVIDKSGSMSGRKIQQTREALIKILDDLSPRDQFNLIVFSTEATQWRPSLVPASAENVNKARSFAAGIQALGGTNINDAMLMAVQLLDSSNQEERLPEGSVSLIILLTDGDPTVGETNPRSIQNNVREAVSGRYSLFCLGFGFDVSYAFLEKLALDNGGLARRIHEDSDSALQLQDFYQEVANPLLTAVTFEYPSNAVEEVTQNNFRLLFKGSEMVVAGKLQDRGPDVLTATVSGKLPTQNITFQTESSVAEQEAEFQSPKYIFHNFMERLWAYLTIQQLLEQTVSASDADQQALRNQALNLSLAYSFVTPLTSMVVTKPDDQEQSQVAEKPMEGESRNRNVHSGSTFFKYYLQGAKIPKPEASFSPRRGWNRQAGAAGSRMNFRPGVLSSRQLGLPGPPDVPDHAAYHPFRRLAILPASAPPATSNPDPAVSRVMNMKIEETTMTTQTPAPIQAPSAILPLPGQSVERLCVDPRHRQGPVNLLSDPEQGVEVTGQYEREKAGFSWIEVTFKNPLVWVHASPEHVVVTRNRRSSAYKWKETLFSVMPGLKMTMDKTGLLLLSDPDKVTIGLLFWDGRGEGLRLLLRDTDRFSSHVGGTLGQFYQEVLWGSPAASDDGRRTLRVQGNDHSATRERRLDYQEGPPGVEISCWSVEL
Sequence of UniProt Q6N075 (Q6N075 whole entry, looked up): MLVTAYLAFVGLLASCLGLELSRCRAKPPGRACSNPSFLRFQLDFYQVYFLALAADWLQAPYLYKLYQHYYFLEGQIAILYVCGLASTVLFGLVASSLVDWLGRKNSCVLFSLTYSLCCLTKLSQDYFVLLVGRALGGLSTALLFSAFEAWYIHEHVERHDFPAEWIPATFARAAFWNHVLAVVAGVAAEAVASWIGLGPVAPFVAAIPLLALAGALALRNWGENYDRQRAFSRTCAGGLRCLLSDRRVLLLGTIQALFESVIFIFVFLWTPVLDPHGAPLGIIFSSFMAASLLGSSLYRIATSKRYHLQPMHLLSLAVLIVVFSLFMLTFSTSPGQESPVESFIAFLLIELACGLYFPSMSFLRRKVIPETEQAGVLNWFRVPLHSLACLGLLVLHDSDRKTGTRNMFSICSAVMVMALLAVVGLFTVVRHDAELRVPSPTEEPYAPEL
Sequence of UniProt Q8NC54 (Q8NC54 whole entry, looked up): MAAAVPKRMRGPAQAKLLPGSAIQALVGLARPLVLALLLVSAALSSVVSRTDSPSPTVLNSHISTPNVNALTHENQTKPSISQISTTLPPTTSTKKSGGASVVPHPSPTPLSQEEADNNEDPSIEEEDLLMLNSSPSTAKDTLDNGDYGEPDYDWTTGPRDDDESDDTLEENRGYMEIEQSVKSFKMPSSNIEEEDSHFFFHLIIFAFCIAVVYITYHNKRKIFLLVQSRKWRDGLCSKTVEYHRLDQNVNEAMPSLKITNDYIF
Sequence of UniProt P33947 (P33947 whole entry, looked up): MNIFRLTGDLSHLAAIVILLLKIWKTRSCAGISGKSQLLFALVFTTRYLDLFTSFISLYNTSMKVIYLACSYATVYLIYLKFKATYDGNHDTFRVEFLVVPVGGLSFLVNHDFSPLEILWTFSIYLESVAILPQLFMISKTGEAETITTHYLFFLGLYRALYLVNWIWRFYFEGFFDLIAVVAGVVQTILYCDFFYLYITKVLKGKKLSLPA
Sequence of UniProt Q68DH5 (Q68DH5 whole entry, looked up): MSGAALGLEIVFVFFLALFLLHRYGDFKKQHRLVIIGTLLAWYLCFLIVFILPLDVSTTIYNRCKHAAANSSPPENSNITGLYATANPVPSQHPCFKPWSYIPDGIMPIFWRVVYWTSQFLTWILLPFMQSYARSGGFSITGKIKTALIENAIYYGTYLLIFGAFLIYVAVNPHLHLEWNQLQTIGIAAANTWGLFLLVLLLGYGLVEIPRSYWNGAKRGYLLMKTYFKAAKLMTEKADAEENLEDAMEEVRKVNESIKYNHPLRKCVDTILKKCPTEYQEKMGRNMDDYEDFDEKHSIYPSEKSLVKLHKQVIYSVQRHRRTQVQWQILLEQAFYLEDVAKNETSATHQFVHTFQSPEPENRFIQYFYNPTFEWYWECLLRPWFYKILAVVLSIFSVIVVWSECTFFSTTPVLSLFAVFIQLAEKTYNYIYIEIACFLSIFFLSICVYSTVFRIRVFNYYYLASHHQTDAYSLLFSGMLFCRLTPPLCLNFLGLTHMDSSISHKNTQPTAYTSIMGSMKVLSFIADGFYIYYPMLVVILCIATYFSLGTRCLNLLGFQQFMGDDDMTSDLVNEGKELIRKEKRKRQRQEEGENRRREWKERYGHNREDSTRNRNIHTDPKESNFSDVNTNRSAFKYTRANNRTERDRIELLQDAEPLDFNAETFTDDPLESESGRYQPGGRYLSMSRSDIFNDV
Sequence of UniProt Q7LBC6 (Q7LBC6 whole entry, looked up): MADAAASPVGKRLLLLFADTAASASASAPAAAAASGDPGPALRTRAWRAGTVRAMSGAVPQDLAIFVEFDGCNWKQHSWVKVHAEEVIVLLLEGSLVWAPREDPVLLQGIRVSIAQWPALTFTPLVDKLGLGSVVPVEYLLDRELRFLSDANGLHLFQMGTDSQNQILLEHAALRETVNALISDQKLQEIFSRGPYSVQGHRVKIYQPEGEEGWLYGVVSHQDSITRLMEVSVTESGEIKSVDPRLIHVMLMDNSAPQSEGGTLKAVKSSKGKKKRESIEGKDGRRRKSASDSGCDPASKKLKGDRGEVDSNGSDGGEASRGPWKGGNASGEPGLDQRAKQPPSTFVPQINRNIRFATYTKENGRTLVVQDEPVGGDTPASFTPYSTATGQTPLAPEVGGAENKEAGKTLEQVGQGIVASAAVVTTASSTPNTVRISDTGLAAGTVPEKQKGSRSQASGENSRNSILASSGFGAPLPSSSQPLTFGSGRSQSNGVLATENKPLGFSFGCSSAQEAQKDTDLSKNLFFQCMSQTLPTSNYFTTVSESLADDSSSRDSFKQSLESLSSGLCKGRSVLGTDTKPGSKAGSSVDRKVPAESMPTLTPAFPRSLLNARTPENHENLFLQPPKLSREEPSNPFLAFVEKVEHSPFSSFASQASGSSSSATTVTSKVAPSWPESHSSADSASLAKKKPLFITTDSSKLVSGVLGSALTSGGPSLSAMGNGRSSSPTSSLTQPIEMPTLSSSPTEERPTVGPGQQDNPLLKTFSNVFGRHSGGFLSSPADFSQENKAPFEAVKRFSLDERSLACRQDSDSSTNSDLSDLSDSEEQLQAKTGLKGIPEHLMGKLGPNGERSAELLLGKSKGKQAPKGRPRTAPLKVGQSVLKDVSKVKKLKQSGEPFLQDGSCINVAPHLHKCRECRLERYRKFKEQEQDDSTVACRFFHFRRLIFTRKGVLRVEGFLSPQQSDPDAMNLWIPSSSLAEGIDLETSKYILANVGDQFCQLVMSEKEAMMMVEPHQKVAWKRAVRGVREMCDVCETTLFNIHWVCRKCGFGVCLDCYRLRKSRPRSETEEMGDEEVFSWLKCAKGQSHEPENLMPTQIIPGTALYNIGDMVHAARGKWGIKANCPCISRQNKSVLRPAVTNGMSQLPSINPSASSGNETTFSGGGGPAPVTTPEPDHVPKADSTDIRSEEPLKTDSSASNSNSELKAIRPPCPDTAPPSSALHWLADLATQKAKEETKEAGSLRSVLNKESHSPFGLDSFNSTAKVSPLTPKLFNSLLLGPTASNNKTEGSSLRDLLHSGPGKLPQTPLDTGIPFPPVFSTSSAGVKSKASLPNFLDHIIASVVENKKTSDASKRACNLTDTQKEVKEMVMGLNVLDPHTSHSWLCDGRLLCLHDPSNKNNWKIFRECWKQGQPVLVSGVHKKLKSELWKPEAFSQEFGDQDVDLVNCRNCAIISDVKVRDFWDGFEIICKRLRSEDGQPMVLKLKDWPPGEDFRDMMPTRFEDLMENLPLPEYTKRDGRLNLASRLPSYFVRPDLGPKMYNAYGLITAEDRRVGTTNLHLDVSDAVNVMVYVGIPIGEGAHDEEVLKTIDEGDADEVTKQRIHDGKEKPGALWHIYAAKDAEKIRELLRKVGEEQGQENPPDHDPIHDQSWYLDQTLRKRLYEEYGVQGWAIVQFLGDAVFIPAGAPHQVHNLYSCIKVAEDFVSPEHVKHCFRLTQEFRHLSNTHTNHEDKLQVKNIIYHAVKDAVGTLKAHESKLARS
Sequence of UniProt Q96A72 (Q96A72 whole entry, looked up): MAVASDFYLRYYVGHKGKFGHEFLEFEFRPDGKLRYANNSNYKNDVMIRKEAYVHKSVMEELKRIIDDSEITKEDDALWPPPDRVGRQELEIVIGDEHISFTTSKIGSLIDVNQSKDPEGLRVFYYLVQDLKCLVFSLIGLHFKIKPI

Target | log2 fold change
KDM3B (UniProt Q7LBC6) | 0.01
MAP2K7 isoform 4 (UniProt O14733) | 0.063
MIEF1 (UniProt L0R8F8) | -0.068
MARCKSL1 (UniProt P49006) | 0.02
MEPCE (UniProt Q7L2J0) | -0.019
MCUR1 (UniProt Q96AQ8) | -0.002
MED1 (UniProt Q15648) | 0.001
LNPEP (UniProt Q9UIQ6) | 0.048
IPO7 (UniProt O95373) | -0.004
LMNB1 (UniProt P20700) | 0.029
MAGEC2 (UniProt Q9UBF1) | 0.092
KDELR2 (UniProt P33947) | 0.094
INTS7 (UniProt Q9NVH2) | 0.035
LMBRD2 (UniProt Q68DH5) | 0.04
INPP5B (UniProt P32019) | 0.024
IRF2BPL (UniProt Q9H1B7) | 0.003
KIF3A (UniProt Q9Y496) | -0.102
LNPK (UniProt Q9C0E8) | 0.085
LEO1 (UniProt Q8WVC0) | -0.047
MCU (UniProt Q8NE86) | 0.039

Target | log2 fold change
MAP1LC3B2 (UniProt A6NCE7) | 0.016
MAST4 (UniProt O15021) | 0.006
ILK (UniProt Q13418) | -0.119
LARP7 isoform 3 (UniProt Q4G0J3) | 0.015
LDAH isoform 2 (UniProt Q9H6V9) | 0.092
MFN2 (UniProt O95140) | -0.005
MAGOHB (UniProt Q96A72) | -0.047
LMNB2 (UniProt Q03252) | -0.031
LTV1 (UniProt Q96GA3) | -0.09
KLHL18 (UniProt O94889) | -0.033
MFSD5 isoform 2 (UniProt Q6N075) | 0.058
MEAK7 (UniProt Q6P9B6) | 0.043
MCCC2 (UniProt Q9HCC0) | 0.033
ITIH4 (UniProt Q14624) | 0.045
KNTC1 (UniProt P50748) | -0.034
MFGE8 (UniProt Q08431) | -0.171
KCT2 (UniProt Q8NC54) | 0.027
MAPK9 (UniProt P45984) | -0.118
LSS (UniProt P48449) | 0.172

compound: CN1CCN(c2nc(C3=C(c4c[nH]c5ccccc45)C(=O)NC3=O)c3ccccc3n2)CC1 [sotrastaurin]; test: as above
Summary of the method: as §1

Target | log2 fold change
KDM3B (UniProt Q7LBC6) | -0.089
MAP2K7 isoform 4 (UniProt O14733) | 0.026
MIEF1 (UniProt L0R8F8) | -0.008
MARCKSL1 (UniProt P49006) | 0.315 (active)
MEPCE (UniProt Q7L2J0) | -0.022
MCUR1 (UniProt Q96AQ8) | 0.053
MED1 (UniProt Q15648) | -0.092
LNPEP (UniProt Q9UIQ6) | 0.037
IPO7 (UniProt O95373) | -0.089
LMNB1 (UniProt P20700) | -0.11
MAGEC2 (UniProt Q9UBF1) | -0.068
KDELR2 (UniProt P33947) | 0.061
INTS7 (UniProt Q9NVH2) | -0.503 (active)
LMBRD2 (UniProt Q68DH5) | 0.02
INPP5B (UniProt P32019) | -0.079
IRF2BPL (UniProt Q9H1B7) | -0.044
KIF3A (UniProt Q9Y496) | -0.073
LNPK (UniProt Q9C0E8) | 0.047
LEO1 (UniProt Q8WVC0) | -0.085
MCU (UniProt Q8NE86) | -0.028

Target | log2 fold change
MAP1LC3B2 (UniProt A6NCE7) | -0.115
MAST4 (UniProt O15021) | -0.103
ILK (UniProt Q13418) | 0.043
LARP7 isoform 3 (UniProt Q4G0J3) | -0.076
LDAH isoform 2 (UniProt Q9H6V9) | 0.035
MFN2 (UniProt O95140) | 0.045
MAGOHB (UniProt Q96A72) | -0.009
LMNB2 (UniProt Q03252) | -0.127
LTV1 (UniProt Q96GA3) | -0.037
KLHL18 (UniProt O94889) | -0.042
MFSD5 isoform 2 (UniProt Q6N075) | 0.122
MEAK7 (UniProt Q6P9B6) | -0.004
MCCC2 (UniProt Q9HCC0) | 0.018
ITIH4 (UniProt Q14624) | 0.271
KNTC1 (UniProt P50748) | -0.051
MFGE8 (UniProt Q08431) | -0.013
KCT2 (UniProt Q8NC54) | 0.042
MAPK9 (UniProt P45984) | 0.046
LSS (UniProt P48449) | 0.016
